The assay is described as follows: HT29 colon tumor cell growth inhibition, primary screen, imaging, high content imaging, 72 h, CellTiter-Glo (AID 772).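 For condensed nuclei: condensed means nuclear area below control median minus 1.5 SD.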 The note with it: HCS imaging cell count, at 10 µM, stronger effect = higher value; for condensed nuclei: measured here: percent cells with condensed nuclei.
[1] abbreviates: measured here: ATP CellTiter-Glo viability.

In all, about 3,300 compounds went through this assay and about 20 (0.6%) were called active.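 Rule for the calls: active = growth inhibition above 90%, meaning viable cell count cut by more than 90% versus vehicle controls; inactive = growth inhibition below 90%.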 Shown is part of a subset that was picked to be rich in actives.

For the molecule `Fc1ccc(C2C3=C(Nc4ncnn42)c2ccccc2OC3c2ccncc2)cc1` (centres undefined), the growth inhibition is 61.8% (inactive) and the condensed nuclei stood at 17.7%. For the same molecule, the growth inhibition under setting [1] worked out at 20.5%.

On to `Cc1nc(/N=C(\N)Nc2ccccc2)nc2ccccc12`, for which the growth inhibition was -39.5% (inactive) and the condensed nuclei turned out to be 3.28%. Besides, under setting [1], the growth inhibition is -11.8%.

Consider `Cc1c(C(=O)O)sc(=S)n1-c1ccccc1`, for which the growth inhibition was 46.5% (inactive) and the condensed nuclei stood at 3.47%. Moreover, the growth inhibition under setting [1] is 9.56%.

As for `CCC(NC(=O)Nc1cc(OC)c(OC)c(OC)c1)(C(F)(F)F)C(F)(F)F`, the growth inhibition was 9.36% (inactive) and the condensed nuclei was 2.2%. Moreover, the growth inhibition under setting [1] was -14.6%.

Regarding `Cc1nc(Sc2cccn2C)c(C(F)(F)F)c(=O)[nH]1`, the growth inhibition was 26% (inactive) and the condensed nuclei amounted to 1.74%. Under setting [1], the growth inhibition came to -42.6%.

As for `O=C(O)c1nsc(Cl)c1Cl`, the growth inhibition is -41.6% (inactive) and the condensed nuclei is 1.81%. Also, the growth inhibition under setting [1] is -55.8%.

Take `Cc1ccc2[nH]c3c(N4CCN(Cc5ccc6c(c5)OCO6)CC4)ncnc3c2c1`: the growth inhibition is 73.7% (inactive) and the condensed nuclei came out at 29.9%. The growth inhibition under setting [1] is 96.6%.

On to `COc1ccc(C2CC(=O)c3sc(N)nc3C2)cc1` (centres undefined), for which the growth inhibition was 57.6% (inactive) and the condensed nuclei was 1.99%. For the same molecule, the growth inhibition under setting [1] was 22.2%.

With `COC(=O)[C@@H](N)Cc1ccc(O)cc1`, the growth inhibition was -11.9% (inactive) and the condensed nuclei is 9.88%. For the same molecule, the growth inhibition under setting [1] is 12.5%.

`CN(C)CC(O)COc1ccc(-c2ccc(C#N)cc2)cc1` (centres undefined): the growth inhibition is 90.2% (active) and the condensed nuclei was 7.89%. Moreover, the growth inhibition under setting [1] was determined as 86%.

`Cc1cc(=O)oc(C)c1C(=O)NCCC1=CCCCC1`: the growth inhibition was 26.9% (inactive) and the condensed nuclei is 17.3%. Moreover, the growth inhibition under setting [1] is 32.2%.

Regarding `Cc1nn(C)cc1C1C2=C(CC(C)(C)CC2=O)OC2=C1C(=O)CC(C)(C)C2`, the growth inhibition is -19.8% (inactive) and the condensed nuclei was 2.88%. Also, under setting [1], the growth inhibition came to -38.9%.

Take `CC1(c2ccco2)NC(=O)NC1=O` (centres undefined): the growth inhibition was 16.9% (inactive) and the condensed nuclei is 12.6%. Besides, the growth inhibition under setting [1] came out at 7.41%.

For the molecule `CCN(CC)c1ccc2cc(C(=O)Nc3ccccn3)c(=O)oc2c1`, the growth inhibition is 12.7% (inactive) and the condensed nuclei was determined as 5.56%. Further, the growth inhibition under setting [1] is -23.3%.

With `CC1(C)CC(=O)C2=C(C1)Oc1nc3ccccc3cc1C2C(C#N)C#N` (centres undefined), the growth inhibition is 92.5% (active) and the condensed nuclei was found to be 0%. For the same molecule, under setting [1], the growth inhibition was 71.1%.

Consider `CCN(CC)CC#CCOC(=O)C(O)(c1ccccc1)C1CCCCC1` (centres undefined), for which the growth inhibition is 93.1% (active) and the condensed nuclei stood at 18.4%. In addition, the growth inhibition under setting [1] is 92.7%.

With `Cc1cc(=O)oc(C)c1C(=O)NCCNC(=O)c1c(C)cc(=O)oc1C`, the growth inhibition was 5.17% (inactive) and the condensed nuclei is 2.08%. In addition, the growth inhibition under setting [1] stood at -5.21%.

For the molecule `Cc1cc(C)n(CC2CC(=O)N(c3cc(Cl)cc(Cl)c3)C2=O)n1` (centres undefined), the growth inhibition is -36.8% (inactive) and the condensed nuclei was 2.19%. In addition, under setting [1], the growth inhibition was -33.9%.

Take `N#Cc1c(N)nc(SCc2ccccn2)c(C#N)c1-c1cccs1`: the growth inhibition is 63.2% (inactive) and the condensed nuclei came out at 5.56%. Besides, under setting [1], the growth inhibition was 42.6%.

Regarding `Cc1cccc(OCC(=O)N2CCC(N3CCCCCC3)CC2)c1`, the growth inhibition was -20.3% (inactive) and the condensed nuclei is 13.8%. Besides, the growth inhibition under setting [1] was -10.7%.

Turning to `CCOC(=O)c1c(SC)nc(SC)c2c1CCC2`, the growth inhibition is -36.8% (inactive) and the condensed nuclei is 3.12%. Besides, under setting [1], the growth inhibition is -48%.

In the case of `Cc1ccc(OCc2nnc(NC(=O)c3ccco3)s2)c(C)c1`, the growth inhibition is -8.86% (inactive) and the condensed nuclei turned out to be 11.2%. Moreover, the growth inhibition under setting [1] was -6.84%.

With `COC(=O)C1=C(C)N=C2SC(C)C(=O)N2C1/C=C/c1ccccc1OC` (centres undefined), the growth inhibition is -57.1% (inactive) and the condensed nuclei was 1.79%. Moreover, under setting [1], the growth inhibition is -59.2%.

Take `CC1(C)CC(=O)C2=C(C1)OC(N)=C(C#N)C2C1C=CCCC1` (centres undefined): the growth inhibition was 59.5% (inactive) and the condensed nuclei was found to be 3.5%. Besides, the growth inhibition under setting [1] was 32.2%.

For the molecule `COC(=O)C1C(=O)CC(C)(O)C(C(=O)OC)C1c1ccccc1F` (centres undefined), the growth inhibition is 19% (inactive) and the condensed nuclei stood at 2.72%. In addition, under setting [1], the growth inhibition is -32.9%.

As to `COc1ccc2[nH]c(C)c(C(=O)CN3CCN(C(=O)c4ccco4)CC3)c2c1`, the growth inhibition was -20.9% (inactive) and the condensed nuclei was 3.46%. The growth inhibition under setting [1] was determined as -49.5%.

As to `CCOC(=O)c1[nH]c2ccc(OC)cc2c1NC(=O)CCN1CCC(C)CC1`, the growth inhibition is 7.19% (inactive) and the condensed nuclei was 9.76%. The growth inhibition under setting [1] stood at 8.59%.

With `O=C1c2ccccc2C(=O)C1c1ccc2ccccc2n1`, the growth inhibition was 18.9% (inactive) and the condensed nuclei was determined as 4.03%. Moreover, the growth inhibition under setting [1] was 7.1%.

Take `C=CCc1cccc(/C=N/c2ncn[nH]2)c1O`: the growth inhibition was -6.01% (inactive) and the condensed nuclei was 2.92%. Besides, the growth inhibition under setting [1] was -17.7%.

Take `CCCCc1c(C)c2ccc(OCC(C)=O)cc2oc1=O`: the growth inhibition is -30.8% (inactive) and the condensed nuclei came out at 2.85%. Under setting [1], the growth inhibition was -58.8%.

With `COc1ccc2[nH]c3c(N4CCN(Cc5ccc6c(c5)OCO6)CC4)ncnc3c2c1`, the growth inhibition was 20.7% (inactive) and the condensed nuclei came to 1.08%. In addition, the growth inhibition under setting [1] stood at 21%.

Take `Cc1ccc2[nH]c3c(N4CCN(Cc5ccccc5)CC4)ncnc3c2c1`: the growth inhibition was 50.9% (inactive) and the condensed nuclei is 2.3%. Under setting [1], the growth inhibition is 7.07%.

On to `CC1(C)NC(=O)N(CC(O)COc2ccccc2C(=O)Nc2ccccc2)C1=O` (centres undefined), for which the growth inhibition is -19.4% (inactive) and the condensed nuclei was 5.25%. Further, under setting [1], the growth inhibition is -40.4%.

`CCC(=O)O[C@@H]1CC(=O)O[C@H](C)CC=CC=C[C@@H](O)[C@H](C)C[C@H](CC=O)[C@H](O[C@H]2O[C@H](C)[C@@H](O[C@H]3C[C@@](C)(O)[C@@H](OC(=O)CC)[C@H](C)O3)[C@H](N(C)C)[C@H]2O)[C@H]1OC`: the growth inhibition was -45.9% (inactive) and the condensed nuclei turned out to be 2.22%. Moreover, the growth inhibition under setting [1] was -13.7%.

`Cc1cc2c(c(=O)o1)C(CC(C)C)C(C#N)=C(N)O2` (centres undefined): the growth inhibition was 18.4% (inactive) and the condensed nuclei was 2.71%. The growth inhibition under setting [1] turned out to be -9.11%.

For the molecule `N#Cc1nc(COc2ccc(Cl)cc2)oc1N1CCN(Cc2ccccc2)CC1`, the growth inhibition was 85.7% (inactive) and the condensed nuclei is 7.69%. Further, the growth inhibition under setting [1] is 70.5%.

In the case of `Cc1cc(C(=O)O)c(CSc2ncn[nH]2)o1`, the growth inhibition is -5.63% (inactive) and the condensed nuclei came to 6.05%. For the same molecule, the growth inhibition under setting [1] was -62.3%.

With `CCOc1ccc(C2C(C(=O)c3ccc(C)o3)=C(O)C(=O)N2CCN2CCOCC2)cc1OC` (centres undefined), the growth inhibition is -37.5% (inactive) and the condensed nuclei stood at 4.84%. Also, under setting [1], the growth inhibition was -33.6%.

Turning to `Cc1nnc(C)n1/N=C/c1cccn1C`, the growth inhibition is -26.9% (inactive) and the condensed nuclei worked out at 2.68%. In addition, the growth inhibition under setting [1] was -16.7%.

Take `CCN(CC)c1ccc2cc(-c3nnc(-c4ccncc4)o3)c(=O)oc2c1`: the growth inhibition was 99.1% (active) and the condensed nuclei was found to be 4.75%. Moreover, under setting [1], the growth inhibition was determined as -9.72%.

Take `Cc1ccc(SCc2nnc(N)s2)cc1`: the growth inhibition was -4.01% (inactive) and the condensed nuclei came to 15.1%. Besides, the growth inhibition under setting [1] is 13.4%.

For `CCOC(=O)c1[nH]c2ccc(C)cc2c1N=CN(CC)CC`, the growth inhibition is 1.88% (inactive) and the condensed nuclei is 12.3%. The growth inhibition under setting [1] is -13%.

Regarding `CCCCCNC(=O)C(C#N)c1nc2ccccc2nc1N1CC(C)OC(C)C1` (centres undefined), the growth inhibition is 31% (inactive) and the condensed nuclei came to 8.13%. Besides, the growth inhibition under setting [1] stood at -14.9%.
